ClpP mod: qHTS Assay for Activators of ClpP; 1.9% of 340,000 active; purified B. subtilis ClpP, FRET peptide cleavage, 20 min; AID 651965, 2013; ATP-dependent Clp protease proteolytic subunit (Bacillus subtilis (strain 168)), P80244; Potency, µM (doses to about 57.5 µM), for the others: at the highest dose activity change, negative = active; active = well fitted falling curve with a large enough effect; inconclusive = small, poorly fitted or top-dose-only effect; inactive = no such curve, though single readings can be large or run the other way; also: the source files actives as falling curves though it sought activators and does not explain the sign; nearly all actives have a fitted effect of over 65% in size
Target sequence (P80244 whole entry, looked up): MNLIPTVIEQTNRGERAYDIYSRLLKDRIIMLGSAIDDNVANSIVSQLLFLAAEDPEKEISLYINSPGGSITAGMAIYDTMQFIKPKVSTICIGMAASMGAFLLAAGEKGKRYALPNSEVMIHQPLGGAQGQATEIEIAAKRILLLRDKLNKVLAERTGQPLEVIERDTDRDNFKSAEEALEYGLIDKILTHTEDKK
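FRET quenching reversal measured ClpP activation: 10 microg/mL B. subtilis ClpP at pH 8 with the FRET-FV decapeptide, read at 430 nm after 320 nm excitation. The 20-min minus 0-min signal was scaled between DMSO/no-enzyme wells and ADEP (5.8 microM final).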
TDP1 cell CPT: growth inhibition of DT40 Tdp1-/-;hTDP1 cells with camptothecin (screen for TDP1 inhibitors); AID 686979; Potency, µM (top dose mostly 46.2 µM), for the others: at the top dose activity change, negative = growth inhibition, actives largely listed as inhibitors; chicken DT40 Tdp1-/-;hTDP1 cells + 20 nM CPT, ATP luminescence, 48 h; 12% of 420,000 active; also: % is scaled to controls: 0 for no effect and ±100 for the full control effect; nearly all actives have a fitted effect of over 55% in size
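Chicken DT40 Tdp1-/- cells stably complemented with human TDP1 were seeded at 400 cells/well in medium containing 20 nM camptothecin, exposed to pin-transferred compounds, and grown at 37 °C for at least 48 hr. Viability was read as ATP luminescence.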
TDP1 cell noCPT: qHTS for Inhibitors of human tyrosyl-DNA phosphodiesterase 1 (TDP1): qHTS in cells in absence of CPT; 15% of 420,000 active; AID 686978, 2013; DT40 Tdp1-/- hTDP1 cells, no CPT, ATP luminescence, 48 h; Potency, µM (series often up to 46.2 µM), without a hit: top-dose activity change, negative = growth inhibition, actives largely listed as inhibitors; also: % is scaled to controls: 0 for no effect and ±100 for the full control effect; nearly all actives have a fitted effect of over 55% in size
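Cells were dispensed at 400 per well, compounds added by pin tool, plates incubated ≥48 hr at 37 °C, then CellTiter-Glo added for 30 min at room temperature before luminescence reading. Line: DT40 Tdp1-/- complemented with hTDP1; camptothecin omitted.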
TDP1 block: blocks human tyrosyl-DNA phosphodiesterase 1 | Q9NUW8 | recombinant TDP1, AlphaScreen DNA substrate cleavage | Potency, µM (top dose mostly 130 µM), inactives show at the top dose activity change, negative = inhibition, hits mostly inhibitors | 0.28% of 350,000 active; also: % is scaled to controls: 0 for no effect and ±100 for the full control effect; nearly all actives have a fitted effect of over 40% in size
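Compounds were preincubated with Tdp1 (1 nM final) for 15 min at room temperature before substrate (15 nM final) started a 5 min reaction; beads (10 ug/ml final) were then added for 10 min before AlphaScreen detection.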
* hit, by the source's call; u = inconclusive; x = not tested or not shown; [ ] = another dose, or the depositor's remark. This is a sample that favours compounds with a hit; in the whole collection about 17% have one here. Unless noted, calls follow the shape of the dose curve; as a rule, active = well fitted curve in the direction sought with a large enough effect; inconclusive = small, poorly fitted or top-dose-only effect, or another doubt; inactive = no such curve, though single readings can be large; an effect the other way counts as inactive or inconclusive. Potency is read from the fitted curve at half-maximal effect.

SMILES	ClpP mod	TDP1 cell CPT	TDP1 cell noCPT	TDP1 block
COc1ccc2nc(NC(=O)c3nc(S(=O)(=O)Cc4cccc(C)c4)ncc3Cl)sc2c1	2.2%	1.64µM*	2.06µM*	-2.3%
CCP(=S)(CC)c1ccc(N(C)C)cc1	x	u	u	2.3%
O=C(O)C(Br)CBr (configuration not stated)	-1.6%	-7.9%	u	2.4%
CC(C)[C@@]1(NC(=O)[C@@H]2C[C@H]3c4cccc5[nH]cc(c45)C[C@@H]3N(C)C2)O[C@@]2(O)[C@H]3CCCN3C(=O)[C@H](Cc3ccccc3)N2C1=O	x	u	u	14.3%
NNc1ccccc1	x	-12.8%	0.8%	21.3%
O=C(O)c1[nH]c(=O)[nH]c(=O)c1F	x	11.6µM*	11.6µM*	-2.9%
COC(=O)c1[nH]c2ccc(C)cc2c1NC(=O)Oc1ccccc1	35.5µM*	-19.5%	-12.5%	5.3%
Cc1cccc(C)c1NC(=O)Cn1c(=O)n(CC2CCC(C(=O)NCCc3ccccc3)CC2)c(=O)c2ccccc21 (configuration not stated)	-4.1%	u	u	0.0%
N#Cc1ccc(NC(=O)CN2C(=O)NC3(CCCCCCC3)C2=O)cc1Cl	0.5%	11.6µM*	7.31µM*	-0.7%
CN1CCN(c2ccc(S(C)(=O)=O)cc2[N+](=O)[O-])CC1	0.9%	14.7%	-9.5%	0.0%
NC1CCC(CC2CCC(N)CC2)CC1 (configuration not stated)	x	x	x	7.0%
CCOC(=O)c1cc2ccccc2n1C1CCN(Cc2ccccc2)CC1	u	u	16.4µM*	x
C[C@@H](C(=O)OC1C[C@H]2CC[C@@H](C1)N2C)c1ccc(Br)cc1 (some centres not stated)	x	29.9µM*	26.6µM*	3.6%
CCn1c(O)c(C=NCc2cccs2)c(=O)[nH]c1=O	-0.1%	u	29.1µM*	-2.1%
COC(=O)C1=C(c2cccc(C#N)c2)C[C@@H]2CC[C@H]1N2C(=O)NCCOc1ccccc1Cl	-1.1%	18.4µM*	16.4µM*	0.0%
COc1ccc(C(=O)O/N=C(/C(N)=O)P(=O)(OC(C)C)OC(C)C)cc1	x	u	u	5.5%
Cc1cc(C)cc(NC(=S)NC2CC3CCC(C2)N3Cc2ccco2)c1 (configuration not stated)	-0.5%	u	16.4µM*	4.1%
O=C(c1cc(C(=O)NCc2ccc(Cl)cc2)c(=O)n(Cc2ccc(Cl)cc2)c1)c1cc(F)ccc1O	0.0%	u	u	3.5%
CN1CC(CO)=C[C@H]2c3cccc4[nH]cc(c34)C[C@H]21	x	8.7%	-0.7%	4.2%[56.1 µM]
CC(Cc1ccc(C(C)(C)C)cc1)CN1CCCCC1 (configuration not stated)	x	x	x	3.0%
COc1ccc(CCNC(=O)c2ccc3c(c2)CCN3S(=O)(=O)c2ccc(C)cc2)cc1OC	9.8%	20.6µM*	13µM*	4.7%
O=C1N(c2cccc(Cl)c2)C(c2cccnc2)N2CCCN12 (configuration not stated)	x	-8.9%	-29.7%	2.3%
COc1ccc(-c2n(-c3ccccn3)c3ccccc3[n+]2-c2ccccn2)cc1	-20.8%	13µM*	13µM*	3.8%
O=[N+]([O-])c1ccc(N(CCO)CCO)c2c1no[n+]2[O-]	-28.7%	0.092µM*	0.164µM*	x

Source: PubChem
